The entries come from a sample that favours the strongest signals as a whole.
Key:
Assay in all cases: glycan array binding signal (z-score within array); higher = stronger binding
Conditions in all cases: glycan notation: IUPAC condensed, linker removed
[1] = biological target: Fuc(a1-2)Gal(b1-3)GalNAc(b1-3)Gal
Procedure, shortened: (§1)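 The Consortium for Functional Glycomics database supplied 3228 glycan arrays, of which those lacking an available protein sequence were dropped. The binding signal, a within-array Z-score, was averaged across arrays of the same protein sequence and across linkers. Negative scores can be read as non-binding.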

[2] = biological target: Fuc(a1-2)Gal(b1-3)GlcNAc
Procedure, shortened: as §1

[3] = biological target: Fuc(a1-2)Gal(b1-3)GlcNAc(b1-3)Gal(b1-4)Glc
Procedure, shortened: as §1

[4] = biological target: Fuc(a1-2)Gal(b1-3)GlcNAc6S
Procedure, shortened: as §1

[5] = biological target: Fuc(a1-2)Gal(b1-4)Glc6S
Procedure, shortened: as §1

[6] = biological target: Fuc(a1-2)[Gal(a1-3)]Gal(b1-3)GalNAc
Procedure, shortened: as §1

[7] = biological target: Fuc(a1-2)[GalNAc(a1-3)]Gal(b1-3)GlcNAc(b1-6)GalNAc
Procedure, shortened: as §1

[8] = biological target: Fuc(a1-3)GlcNAc
Procedure, shortened: as §1

[9] = biological target: Gal(a1-3)Gal(b1-3)GlcNAc
Procedure, shortened: as §1

[10] = biological target: Gal(a1-3)Gal(b1-3)GlcNAc(b1-6)GalNAc
Procedure, shortened: as §1

[11] = biological target: Gal(a1-4)Gal(b1-3)GlcNAc(b1-2)Man(a1-3)[Gal(a1-4)Gal(b1-3)GlcNAc(b1-2)Man(a1-6)]Man(b1-4)GlcNAc(b1-4)GlcNAc
Procedure, shortened: as §1

[12] = biological target: Gal(a1-6)Glc
Procedure, shortened: as §1

[13] = biological target: Gal(b1-3)Gal(b1-4)GlcNAc
Procedure, shortened: as §1

[14] = biological target: Gal(b1-3)GlcNAc(b1-2)Man(a1-3)[Gal(b1-3)GlcNAc(b1-2)Man(a1-6)]Man(b1-4)GlcNAc(b1-4)GlcNAc
Procedure, shortened: as §1

[15] = biological target: Gal(b1-3)GlcNAc(b1-2)Man(a1-3)[GlcNAc(b1-4)][Gal(b1-3)GlcNAc(b1-2)Man(a1-6)]Man(b1-4)GlcNAc(b1-4)GlcNAc
Procedure, shortened: as §1

[16] = biological target: Gal(b1-3)GlcNAc(b1-3)Gal(b1-3)GlcNAc
Procedure, shortened: as §1

[17] = biological target: Gal(b1-3)[Neu5Ac(a2-6)]GlcNAc(b1-6)Gal(b1-4)Glc
Procedure, shortened: as §1

[18] = biological target: Gal(b1-4)GlcNAc(a1-6)Gal(b1-4)GlcNAc
Procedure, shortened: as §1

[19] = biological target: Gal(b1-4)GlcNAc(b1-2)Man(a1-3)Man(b1-4)GlcNAc(b1-4)GlcNAc
Procedure, shortened: as §1

[20] = biological target: Gal(b1-4)GlcNAc(b1-2)Man(a1-3)[Gal(b1-4)GlcNAc(b1-2)Man(a1-6)]Man(b1-4)GlcNAc(b1-4)GlcNAc
Procedure, shortened: as §1

[21] = biological target: Gal(b1-4)GlcNAc(b1-2)Man(a1-3)[Man(a1-6)]Man(b1-4)GlcNAc(b1-4)GlcNAc
Procedure, shortened: as §1

[22] = biological target: Gal(b1-4)GlcNAc(b1-3)Gal(b1-3)GalNAc
Procedure, shortened: as §1

[23] = biological target: Gal(b1-4)GlcNAc(b1-3)Gal(b1-4)GlcNAc(b1-3)GalNAc
Procedure, shortened: as §1

[24] = biological target: Gal(b1-4)GlcNAc(b1-3)Gal(b1-4)[Fuc(a1-3)]GlcNAc(b1-3)Gal(b1-4)[Fuc(a1-3)]GlcNAc
Procedure, shortened: as §1

[25] = biological target: Gal(b1-4)GlcNAc(b1-3)[Gal(b1-4)GlcNAc(b1-6)]Gal(b1-4)GlcNAc
Procedure, shortened: as §1

[26] = biological target: Gal(b1-4)GlcNAc(b1-3)[GlcNAc(b1-6)]Gal(b1-4)GlcNAc
Procedure, shortened: as §1

[27] = biological target: Gal(b1-4)GlcNAc(b1-6)[Gal(b1-3)]GalNAc
Procedure, shortened: as §1

[28] = biological target: Gal(b1-6)Gal
Procedure, shortened: as §1

[29] = biological target: Gal3S(b1-3)GlcNAc
Procedure, shortened: as §1

[30] = biological target: Gal3S(b1-4)Glc
Procedure, shortened: as §1

B1: AMA (Arum maculatun) (protein)
chain: MAKLLLLLLLPAIVGLAVPRSAAAVGSNYMLSGETLNTDGRLTNGELTLIMQVDCNLVLYHGGWQSNTANNGRDCKLTLTDFGELVIKSGTGSTVWSSGSKQSMKGNYAAVVHPEGRLVIYGPSVFKINPSGAGLNGLPLRNIPLTNNMLFSGQVLYGDGTLSARNHKLVMQGDCNMVLYGGKYGWQSNTHGNGKYCFAMLTHKGELVIRDDDFKSVWSSKSSSKQGDYVFILQDDSLAIIYGPAVFSTGSKKMISMVTN
In the case of B1, the “glycan array binding signal (z-score)” value [1] is reported as -0.21, the “glycan array binding signal (z-score)” value [2] is reported as -0.176 and the “glycan array binding signal (z-score)” value [3] is reported as -0.22. For the same binder, the “glycan array binding signal (z-score)” value [4] was -0.207, the “glycan array binding signal (z-score)” value [5] was -0.208 and the “glycan array binding signal (z-score)” value [6] was -0.211. For the same binder, the “glycan array binding signal (z-score)” value [7] was -0.216, the “glycan array binding signal (z-score)” value [8] was -0.221 and the “glycan array binding signal (z-score)” value [9] was -0.21. For the same binder, the “glycan array binding signal (z-score)” value [10] was -0.216, the “glycan array binding signal (z-score)” value [11] was 5.86 and the “glycan array binding signal (z-score)” value [12] was -0.214. For the same binder, the “glycan array binding signal (z-score)” value [13] was -0.208, the “glycan array binding signal (z-score)” value [14] was 3.15 and the “glycan array binding signal (z-score)” value [15] was -0.205. The “glycan array binding signal (z-score)” value [16] was -0.207, the “glycan array binding signal (z-score)” value [17] was -0.198 and the “glycan array binding signal (z-score)” value [18] was -0.215. For the same binder, the “glycan array binding signal (z-score)” value [19] was -0.215, the “glycan array binding signal (z-score)” value [20] was 3.36 and the “glycan array binding signal (z-score)” value [21] was 0.479. The “glycan array binding signal (z-score)” value [22] was -0.219, the “glycan array binding signal (z-score)” value [23] was -0.149 and the “glycan array binding signal (z-score)” value [24] was -0.209. For the same binder, the “glycan array binding signal (z-score)” value [25] was -0.213, the “glycan array binding signal (z-score)” value [26] was -0.227 and the “glycan array binding signal (z-score)” value [27] was -0.212. The “glycan array binding signal (z-score)” value [28] was -0.208, the “glycan array binding signal (z-score)” value [29] was -0.209 and the “glycan array binding signal (z-score)” value [30] was -0.211.
